{
  "source": "PubChem BioAssay AID1159524",
  "about": "(National Center for Advancing Translational Sciences (NCATS), 2015)",
  "note": "Screen size: about 410,000 compounds; about 5,100 (1.2%) were called active. Where a call stands in place of a potency, no number is given. Inconclusive results (about 8%) are left out. The call rests on the fitted dose curve; tested in HEK293T cells. The full list was thinned out, with actives kept by preference. Potency means the concentration at half of the fitted maximal effect.",
  "data": [
    {"test": "High Throughput Screening for Foot and Mouth Disease Virus Antivirals; further: read-out not given here; nearly all actives have a fitted effect of over 45% in size", "conditions": "FMDV antiviral cell-based qHTS; series mostly up to 57.9 µM", "values": [
      {"smiles": "CCc1nc(C)cn1S(=O)(=O)c1cc([N+](=O)[O-])ccc1Cl", "Potency": "20 µM (active)"},
      {"smiles": "CCOC(=O)C1=C(c2ccccc2)Nc2ncnn2C1c1ccc(Cl)cc1", "note": "(centres undefined)", "Potency": "inactive"},
      {"smiles": "CC(C)[C@@H]1NC(=O)[C@H](Cc2ccccc2)NC(=O)[C@@H](CC(=O)O)NC(=O)CNC(=O)[C@H](CCCNC(=N)N)NC1=O", "Potency": "inactive"},
      {"smiles": "CC1(C)CCSC(/C=C/c2ccccc2)=N1", "Potency": "14.1 µM (active)"},
      {"smiles": "Cc1ccc(NC(=O)c2ccc(CN3CC(=O)N4CCCCC4C3=O)cc2)c(Cl)c1", "note": "(centres undefined)", "Potency": "inactive"},
      {"smiles": "COc1ccc2c3c1OC1CC(O)C=C[C@@]31CCN(C)C2", "note": "(some centres undefined)", "Potency": "inactive"},
      {"smiles": "CCOC(=O)c1c(C)[nH]c(C)c1S(=O)(=O)N(C)CC(=O)N1CCN(c2ccccc2)CC1", "Potency": "inactive"},
      {"smiles": "COc1ccc(NC(=O)CSc2nccn2C2CCCC2)cc1OC", "Potency": "inactive"},
      {"smiles": "CC(C)N1C[C@@H](NCc2ccccc2O)C[C@H]1C(=O)N1CCN(c2cccc(C(F)(F)F)c2)CC1", "Potency": "inactive"},
      {"smiles": "Cc1nc2cnc(N3CCN(C)CC3)nc2n(C[C@H]2CCCO2)c1=O", "Potency": "inactive"},
      {"smiles": "O=C(c1cnccn1)N1CCC[C@@]2(CCN(Cc3ccncc3)C2)C1", "Potency": "inactive"},
      {"smiles": "CN(C(=O)CN1CCN(c2cc(-c3ccc(OCc4ccccc4)cc3)ncn2)CC1)c1ccccc1", "Potency": "25.1 µM (active)"},
      {"smiles": "CC(=O)Nc1cc(C(=O)NCc2ccc(F)cc2)ccc1Sc1ccc(F)cc1", "Potency": "inactive"},
      {"smiles": "COc1ccccc1-n1nnnc1S(=O)(=O)Cc1ccc(Cl)cc1", "Potency": "10 µM (active)"},
      {"smiles": "COc1cn(CC(=O)Nc2cccc(C)c2C)c(CN2CCCCC2)cc1=O", "Potency": "inactive"},
      {"smiles": "O=C(O)C(O)[C@@](O)(Cc1ccc(O)cc1)C(=O)O", "note": "(some centres undefined)", "Potency": "inactive"},
      {"smiles": "CC(O)(c1cccc(F)c1)c1nc(-c2ccc3c(c2)OCO3)cs1", "note": "(centres undefined)", "Potency": "inactive"},
      {"smiles": "O=C(O)c1ccc2c(c1)C(=O)N(c1ccc(/C=C/C(=O)c3ccccc3)cc1)C2=O", "Potency": "14.1 µM (active)"},
      {"smiles": "CCc1ccc(CNC(=O)C2CCN(c3nnc(C)c4c(C)n(-c5ccc(C)cc5)nc34)CC2)cc1", "Potency": "inactive"},
      {"smiles": "COc1cc(Cl)c(C)cc1Nc1nnc(-n2nc(C)cc2C)c2ccccc12", "Potency": "inactive"},
      {"smiles": "COc1ccc(/C=C2\\NC(=O)[C@@H]3Cc4ccccc4CN3C2=O)cc1", "Potency": "inactive"},
      {"smiles": "COc1ccc(CCNC(=O)c2nnc(CS(=O)(=O)c3ccccc3)o2)cc1OC", "Potency": "inactive"},
      {"smiles": "Cc1ccc(C(=O)NNC(=O)OC(C)(C)C)c(Cl)c1", "Potency": "inactive"},
      {"smiles": "COc1ccccc1-c1ccc(C(=O)N(C)C(C)c2ccon2)c(N2CCN(c3ccccc3F)CC2)n1", "note": "(centres undefined)", "Potency": "inactive"},
      {"smiles": "CCOC(=O)C1=C(c2ccc(OC)cc2)C(=O)c2ccccc2C1=O", "Potency": "3.55 µM (active)"},
      {"smiles": "O=C(c1cccc(F)c1)N1CCC2(CC1)CCN(c1ccccc1)CC2", "Potency": "inactive"},
      {"smiles": "COc1ccccc1CNc1ccnc(-c2c(C)noc2C)n1", "Potency": "inactive"},
      {"smiles": "O=C(Oc1cc(OC(=O)c2ccccc2)c2c(c1)OC(c1ccc(OC(=O)c3ccccc3)c(OC(=O)c3ccccc3)c1)[C@@H](OC(=O)c1ccccc1)C2)c1ccccc1", "note": "(some centres undefined)", "Potency": "inactive"},
      {"smiles": "O=C(NCc1ccco1)C1(c2ccc(Cl)cc2)CCCC1", "Potency": "inactive"},
      {"smiles": "O=C(CSCc1cnn(-c2ccccc2)c1-n1cccc1)NCc1ccc(Cl)cc1", "Potency": "inactive"},
      {"smiles": "COc1ccc(CCNc2ncnc3c2cnn3-c2ccc(C)cc2)cc1", "Potency": "inactive"},
      {"smiles": "Cc1ccccc1C(=O)NCc1nc(-c2ccc(Cl)cc2)no1", "Potency": "inactive"},
      {"smiles": "C=CCn1c(SCc2ccccc2)nc2c1c(=O)[nH]c(=O)n2C", "Potency": "inactive"},
      {"smiles": "CCCN(C/C=C/I)C1CCc2ccc(O)cc2C1", "note": "(centres undefined)", "Potency": "inactive"},
      {"smiles": "CCCCOC(=O)CNc1nnc(SCC(=O)OCC)[nH]c1=O", "Potency": "39.8 µM (active)"},
      {"smiles": "CCCCCCCCCCOC(=O)Cn1c(COc2cccc(OC)c2)[n+](C)c2ccccc21", "Potency": "28.2 µM (active)"},
      {"smiles": "c1ccc(CCCCN2CCC(c3ccccc3)CC2)cc1", "Potency": "inactive"},
      {"smiles": "Cc1ccc(-c2cn3cc([N+](=O)[O-])ccc3n2)cc1", "Potency": "11.2 µM (active)"},
      {"smiles": "c1ccc2c(Nc3ccncc3)nc(-c3ccoc3)nc2c1", "Potency": "inactive"},
      {"smiles": "CCC1(C2CCN(C(=O)c3cccc(F)c3F)CC2)NC(=O)N(CCc2scnc2C)C1=O", "note": "(centres undefined)", "Potency": "inactive"},
      {"smiles": "O=c1c(-c2ccc(F)c(F)c2)nc2cncnc2n1-c1ccccc1", "Potency": "inactive"},
      {"smiles": "CC1(C(=O)NS(=O)(=O)c2ccccc2)CCN1C(=O)C/C=C/c1ccccc1", "note": "(centres undefined)", "Potency": "inactive"},
      {"smiles": "COc1ccc(OC)c(NC(=O)c2ccc3c(c2)C(=O)N(c2ccc(OC(C)=O)cc2)C3=O)c1", "Potency": "inactive"},
      {"smiles": "COc1cc(=O)n2c(c1C(=O)N(C)Cc1nonc1C)CCN(C(=O)c1ccc(C)cc1C)CC2", "Potency": "inactive"},
      {"smiles": "COc1ccc(CN2C(=O)C(NC(=O)c3cccc(C)c3)(C(F)(F)F)N=C2c2ccccc2)cc1", "note": "(centres undefined)", "Potency": "inactive"},
      {"smiles": "O=C(c1cc(C(F)(F)F)cc(C(F)(F)F)c1)N1CCC2(CCCN(Cc3ccncc3)C2)CC1", "Potency": "inactive"},
      {"smiles": "O=C(c1cc(C(F)(F)F)cc(C(F)(F)F)c1)N1CCC2(CC1)CN(c1ccncc1)C2", "Potency": "inactive"},
      {"smiles": "CC(C)(CNC(=O)Cc1ccc(Cl)cc1Cl)N1CCOCC1", "Potency": "inactive"},
      {"smiles": "CCN1/C(=C\\c2ccc3ccccc3[n+]2CC)Sc2cc(C)ccc21", "Potency": "35.5 µM (active)"},
      {"smiles": "COC(=O)c1ccccc1NC(=O)c1ccc2c(=O)n3c(nc2c1)CCCCC3", "Potency": "inactive"},
      {"smiles": "OC(COc1ccc(CN2CCSCC2)cc1)CN1CCCCC1", "note": "(centres undefined)", "Potency": "inactive"},
      {"smiles": "O=C(COc1ccccc1Cl)Nc1ccc2nc(SCC(=O)N3CCCC3)sc2c1", "Potency": "31.6 µM (active)"},
      {"smiles": "COC(=O)c1ccc(NC(=O)CCc2c(C)nn(-c3ccc(N4CCCC4)nn3)c2C)cc1", "Potency": "inactive"},
      {"smiles": "CCCn1c(C)cc(C(=O)COC(=O)c2c(C)nn(-c3ccccc3)c2C)c1C", "Potency": "35.5 µM (active)"},
      {"smiles": "COc1ccc(C)cc1-n1c(-c2ccc(C)cc2)cc2c1CC(C)(C)CC2=O", "Potency": "inactive"},
      {"smiles": "Cc1ccc(-c2ccnc(-n3ncc(C(=O)N(C)Cc4cccc5ncccc45)c3C3CC3)n2)o1", "Potency": "inactive"},
      {"smiles": "O=C(c1ccncc1)N1CCC2(CCN(Cc3cc(C(F)(F)F)cc(C(F)(F)F)c3)CC2)CC1", "Potency": "inactive"},
      {"smiles": "Cc1cc(C)cc(OCC(=O)Nc2c(C(=O)c3ccccc3)oc3ccccc23)c1", "Potency": "inactive"},
      {"smiles": "CCSc1ncc(Cl)c(C(=O)Nc2c(C(=O)c3ccccc3)oc3ccccc23)n1", "Potency": "inactive"},
      {"smiles": "Cc1ccc(OC(=O)c2c(C)nn(-c3ccccc3)c2C)cc1", "Potency": "inactive"},
      {"smiles": "CC(C)CC(NS(=O)(=O)c1ccc2c(c1)oc(=O)n2C)C(=O)NCc1ccccc1Cl", "note": "(centres undefined)", "Potency": "inactive"},
      {"smiles": "CC(C)(O)CCC(O)[C@@](C)(O)C1CC[C@]2(O)C3=CC(=O)C4CC(O)C(O)C[C@]4(C)C3CC[C@]12C", "note": "(some centres undefined)", "Potency": "inactive"},
      {"smiles": "Fc1ccc(-c2csc(-c3ccc(C4SCCS4)cc3)n2)cc1F", "Potency": "inactive"},
      {"smiles": "CC(C)(C)n1ncc2c(=O)n(Cc3ccc(Cl)cc3)cnc21", "Potency": "25.1 µM (active)"}
    ]}
  ]
}
